# Assays:
# Conditions in all cases: concentration: 1 μM, replicates: in singlicate; n = 1
# PRKD3 = tested on: PRKD3
# PRKG1 = tested on: PRKG1
# PRKG2 = tested on: PRKG2
# PRKR = tested on: T1, PRKR
# T1 construct: gene EIF2AK2
# PRKX = tested on: PRKX
# PRP4 = tested on: PRP4
# PYK2 = tested on: T2, PYK2
# T2 construct: gene PTK2B
# QSK = tested on: QSK
# RAF1 = tested on: RAF1
# RET = tested on: RET
# RIOK1 = tested on: RIOK1
# RIOK2 = tested on: RIOK2
# RIOK3 = tested on: RIOK3
# RIPK1 = tested on: RIPK1
# RIPK2 = tested on: RIPK2
# RIPK4 = tested on: RIPK4
# RIPK5 = tested on: RIPK5
# ROCK1 = tested on: ROCK1
# ROCK2 = tested on: ROCK2
# ROS1 = tested on: ROS1
# 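Also: KINOMEscan kinase panel screen.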
SMILES,%Inh (PRKD3) [%],%Inh (PRKG1) [%],%Inh (PRKG2) [%],%Inh (PRKR) [%],%Inh (PRKX) [%],%Inh (PRP4) [%],%Inh (PYK2) [%],%Inh (QSK) [%],%Inh (RAF1) [%],%Inh (RET) [%],%Inh (RIOK1) [%],%Inh (RIOK2) [%],%Inh (RIOK3) [%],%Inh (RIPK1) [%],%Inh (RIPK2) [%],%Inh (RIPK4) [%],%Inh (RIPK5) [%],%Inh (ROCK1) [%],%Inh (ROCK2) [%],%Inh (ROS1) [%]
Cc1ccc(F)c(C(=O)Nc2cccc(-c3nn4ccccc4c3-c3ccnc(Nc4cccc(F)c4)n3)c2)c1F [GSK361061],32,18,0,0,12,15,0,17,87,96.3,23,26,5,2,61,4,0,0,3,21
O=C(Nc1cccc(-c2nn3ncccc3c2-c2ccnc(Nc3ccccc3)n2)c1)c1c(F)cccc1F [GSK198271],47,0,0,0,11,6,27,10,94.1,99.7,4,17,16,0,94.8,10,6,34,0,28
CN(C)S(=O)(=O)c1cc(-c2ccc3nccc(-c4cccc(S(N)(=O)=O)c4)c3c2)cnc1N [GSK1669921],100,34,76,0,27,0,6,7,9,58,36,23,21,4,8,9,26,0,0,0
Cc1cccc(Nc2nc(N[C@H]3CCNC3)ncc2C(N)=O)c1.Cl [GSK2197149],75,0,0,22,38,23,49,14,0,30,99.8,28,89,0,0,90.7,1,67,45,32
CC(C)(C)c1ccc2nccc(Nc3cccc(O)c3)c2c1 [GW856795],77,1,4,0,0,27,0,0,0,94.7,21,0,24,0,34,43,0,55,30,0
Clc1ccc(-c2nn3ncccc3c2-c2ccnc(Nc3ccc4c(c3)OCCO4)n2)cc1 [GW829116],3,0,0,0,0,0,24,0,16,24,0,0,0,0,83,0,0,37,0,0
Cc1occc1-c1ncc(OC[C@@H](N)Cc2c[nH]c3ccccc23)cc1-c1ccc2[nH]nc(C)c2c1.O=C(O)C(F)(F)F [GSK682037],95.6,57,14,0,56,11,49,11,11,84,95.1,6,83,0,12,0,0,74,79,26
Cl.Cl.NCC(NCc1ccc(-c2ccnc3[nH]ccc23)s1)c1ccccc1 (stereo not shown) [GSK1321565],56,97.1,97.8,0,94.2,86,9,0,2,49,100,44,98.4,2,0,47,0,100,99.4,60

# Source: publication PMC5540273 (PLoS ONE, 2017)
